# Assay results taken from PubChem BioAssay AID1554 (Broad Institute, 2009).
# Screen size: about 300,000 compounds; about 520 (0.17%) were called active. The entries come from a sample that favours actives as a whole. A number with no mark means an inactive call. Rule as the data show it: active = inhibition above about 50%; inconclusive = no clear call, values can overlap the other calls; inactive = below that.
# Assay: PubChem AID 1554
# Details: BJeLR (HRASV12) viability, CellTiter-Glo ATP luminescence, 48 h; active compounds read high; concentration not given here
row,SMILES,inhibition
1,COc1ccc(CNC(=O)CCC(=O)Nc2nnc(C(C)C)s2)cc1,2.41%
2,CCOc1cc(C2C(C(=O)OC(C)C)=C(C)NC3=C2C(=O)CCC3)cc([N+](=O)[O-])c1O (configuration not stated),-2.99%
3,COc1cc(OC)cc(C(=O)N[C@H](C(=O)Nc2nc3ccccc3[nH]2)C(C)C)c1,50.8% (active)
4,CC1CCCC(N2CCN(C(=O)c3ccc(F)cc3)CC2)C1 (configuration not stated),-5.87%
5,Cc1ccc(Nc2cc(C)nc3c(C)ccc([N+](=O)[O-])c23)cc1,-0.482%
6,Cc1[nH]c(C)c(S(=O)(=O)N2CCN(c3cccc(C(F)(F)F)c3)CC2)c1C(=O)N1CCCCC1,0.76%
7,Cc1ccc(Oc2nc(-c3ccccn3)nc3ccccc23)cc1,4.2%
8,Cc1ccc(-c2cc(C(F)(F)F)n3ncc(C(=O)N4CCCCC4c4cccnc4)c3n2)cc1 (configuration not stated),-3.16%
9,CC1CN(C2CCN(C(=O)COc3ccccc3)CC2)CC(C)O1 (configuration not stated),-0.241%
10,O=C(c1cc(-c2ccc(Cl)s2)nc2ccccc12)N1CCOCC1,-8.28%
11,CCCOc1ccc(C(=O)CCC(=O)OC(C)C(=O)Nc2ccc(NC(C)=O)cc2)cc1 (configuration not stated),0.465%
12,Cc1ccc(-c2nn(-c3ccccc3)cc2CN(Cc2ccccc2)C(=O)CCC(=O)O)o1,-0.0578%
13,O=C(/C=C/c1ccco1)Nc1cccc(-c2nc3ccccc3[nH]2)c1,-10.7%
14,O=C1CC(N2CCN(C(c3ccccc3)c3ccccc3)CC2)C(=O)N1 (configuration not stated),-3.58%
15,CNS(=O)(=O)c1cccc(C(=O)NC2CCCc3ccccc32)c1 (configuration not stated),-3.04%
16,CCOC(=O)C1CCCN(S(=O)(=O)c2ccc3c(c2)C(C)(C)C(=O)N3C)C1 (configuration not stated),-8.48%
17,O=C(Nc1ccc(C(=O)O)cc1)/C(=C\c1ccccc1)NC(=O)c1ccc(Br)cc1,-0.97%
18,Cc1ccc(S(=O)(=O)N2CCCC2C(=O)OCc2nc3sc(C)c(C)c3c(=O)[nH]2)cc1 (configuration not stated),2%
19,COc1c(C(=O)N2CCCC2)ccc2ccccc12,-16.2%
20,Cc1ccc(/C=C/C(=O)Nc2ccc([N+](=O)[O-])c(NC(=O)/C=C/c3ccc(C)o3)c2)o1,-29.1%
21,Brc1ccc2c(c1)[C@H]1OCC[C@H]1[C@@H](c1cccs1)N2,10.2%
22,CCOC(=O)c1c(C)[nH]c(C)c1S(=O)(=O)N(C)CC(=O)Nc1ccccc1C,1.31%
